Z-score data for 23 compounds are collected here from PubChem BioAssay AID817 (Emory University Molecular Libraries Screening Center, 2007).

In all, about 140,000 compounds went through this assay and about 300 (0.21%) were called active.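 How the source made its calls: active means z-score above 3 at both the 24 hr and the 30 hr optical density reads; inactive means the rest, inconclusive results apart.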 Many of the other results were omitted from the sample, so actives are more common in it than they were.

The nature of the assay: growth rescue of sdo1-depleted yeast, primary screen, S. cerevisiae, bone marrow failure model (AID 817).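 Further: z-score against mean and SD of all compound wells on the same plate.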 The note with it: S. cerevisiae sdo1-depleted JHY4D growth rescue, at 10 µM, stronger effect = higher value, pdr5 snq2 efflux-pump mutant strain.
The mark [1] stands for this setting: OD600, measured here: growth rescue at 24 h.

As to `Cc1ccc(Nc2cc(C)nc3c(C)ccc([N+](=O)[O-])c23)cc1`, the z-score was -2.1 (inactive) (OD600 30 h) and -1.28 under setting [1].
Turning to `O=C(N/N=C\c1ccc(Br)cc1)c1ccc(Cn2cccn2)o1`, the z-score reads like this: (OD600 30 h) 0.87 (inactive); under setting [1], -0.05.
With `CCC(=O)Nc1nc(OC)cc(OC)n1`, the z-score by setting is: (OD600 30 h) 0.5 (inactive); under setting [1], -0.32.
As to `NC(=O)CCC(NS(=O)(=O)c1ccc(Cl)cc1)C(=O)NCc1ccccc1Cl` (stereo unspecified), the z-score reads like this: (OD600 30 h) -0.28 (inactive); under setting [1], -1.21.
Turning to `COc1ccc(C)cc1Nc1nc(-c2c(C)[nH]c3ccccc23)cs1`, the z-score (OD600 30 h) is -0.39 (inactive) and the z-score under setting [1] was -0.09.
`C=CCN1C(=O)C(Cc2ccc(OCC)cc2)SC1=Nc1ccc(C(=O)O)cc1` (stereo unspecified): the z-score runs as follows: (OD600 30 h) -0.13 (inactive); under setting [1], -0.75.
`COC(=O)c1c(NC(=O)CN2C(=O)NC(CCc3ccccc3)C2=O)sc2c1CCCCC2` (stereo unspecified): the z-score (OD600 30 h) is 0.43 (inactive) and the z-score under setting [1] is 0.79.
In the same order, the values of `COc1cc(OC)cc(C(=O)NCC(=O)OCc2csc(-c3ccccc3)n2)c1` are -0.49 (inactive) and -0.88.
The matching figures for `Fc1ccccc1CNC(=S)Nc1ccc(Cl)cc1`: -1.01 (inactive) and -0.89.
Turning to `O=c1c2sccc2nc(SCc2cc(=O)n3ccccc3n2)n1-c1ccc(Br)cc1`, the z-score (OD600 30 h) is -0.28 (inactive) and the z-score under setting [1] is 0.04.
The matching figures for `O=C(O)c1ccc(N=NN2CCOCC2)cc1`: -0.02 (inactive) and -0.59.
In the same order, the values of `COc1cc(OC)c(-n2cc(-c3ccc(Cl)cc3)[nH]c2=O)cc1Cl` are 0.21 (inactive) and 1.29.
Take `CC(=O)Nc1ccc(S(=O)(=O)NC2(C(F)(F)F)C(=O)Nc3c2c(=O)[nH]c(=O)n3Cc2ccccc2)cc1` (stereo unspecified): the z-score by setting is: (OD600 30 h) 0.9 (inactive); under setting [1], -0.08.
In the same order, the values of `CCOC(=O)C1=C(c2ccc(OC)cc2)C(=O)c2ccccc2C1=O` are -1.39 (inactive) and -0.65.
`O=C(NCc1cccs1)C(=O)NCC1OCCCN1S(=O)(=O)c1ccc(F)cc1` (stereo unspecified): the z-score is -0.71 (inactive) (OD600 30 h) and -1.35 under setting [1].
As for `O=C(Nc1ccccc1Cl)c1ccccc1S(=O)(=O)c1ccccc1[N+](=O)[O-]`, the z-score runs as follows: (OD600 30 h) 0.14 (inactive); under setting [1], 0.15.
The matching figures for `CC(C)=C(NC(=O)c1ccccc1)C(=O)N/N=C(\C)c1ccccc1O`: 1.49 (inactive) and 2.26.
In the same order, the values of `O=C(NN1C(=O)C2C3C=CC(O3)C2C1=O)c1ccncc1` (stereo unspecified) are 0.24 (inactive) and -0.88.
The matching figures for `O=C(CN1CCN(S(=O)(=O)c2ccc(Br)cc2)CC1)Nc1ccccc1C(=O)c1ccccc1`: -0.96 (inactive) and -0.1.
For `CC(NC(=S)Nc1ccccc1)C1COc2ccccc2O1` (stereo unspecified), the z-score is -0.7 (inactive) (OD600 30 h) and 0.37 under setting [1].
In the same order, the values of `COc1cc(OC)c(C(=O)OC(C)C(=O)Nc2cc(C(F)(F)F)ccc2Cl)cc1OC` (stereo unspecified) are -0.55 (inactive) and -0.89.
Consider `CCOC(=O)N1CCN(CC(=O)c2c(C)[nH]c3ccccc23)CC1`, for which the z-score runs as follows: (OD600 30 h) -0.21 (inactive); under setting [1], -1.53.
Regarding `CN(c1ccccc1)S(=O)(=O)c1ccc(Cl)c(C(=O)NCCc2c[nH]c3ccccc23)c1`, the z-score by setting is: (OD600 30 h) 0.35 (inactive); under setting [1], 0.28.
